Experimental data reported in the supplement of paper PMC12350171.
Where a name gives a salt, the structure may show the parent alone.

Columns and labels:
Settings in all cases: 20 µM
[1] = tested on: Salmonella enterica typhimurium; experiment: growth AUC normalised to DMSO control (fraction of control); higher = less growth inhibition, active = hit call of the paper
Procedure, shortened: (§1)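 For the AUC endpoint, growth curves were integrated by the trapezoidal rule up to the exponential-to-stationary transition and normalised to DMSO controls on the same plate. The curves came from OD578 readings taken hourly for 24 h, in three biological replicates. Pathogens had been passaged anaerobically twice and inoculated at an OD578 of 0.01 into pre-reduced mGAM plates carrying 20 μM compound and 1% DMSO, sealed with breathable membranes. Medium for Haemophilus parainfluenzae also contained hemin and NAD.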

Shigella flexneri = experiment: as above
Procedure, shortened: as §1

Vibrio cholerae = experiment: as above
Procedure, shortened: as §1

[2] = tested on: Yersinia pseudotuberculosis; experiment: as above
Procedure, shortened: as §1

P. vulgatus RND KO = experiment: growth AUC normalised to DMSO control (median) (fraction of control); higher = less growth inhibition, active = hit call of the paper
Procedure, shortened: (§2)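 Each strain went through two overnight passages under anaerobic conditions before growth in mGAM in 96-well plates, starting at OD578 0.01, with each compound from the approved-drug library at 20 μM and 1% DMSO. Inside an anaerobic incubator, OD578 was recorded every hour for 24 h. Growth curves were cut off at entry into stationary phase, and the area under the curve was calculated by the trapezoidal rule and normalised to vehicle wells on the same plate. Reported values are medians of three biological replicates.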

P. vulgatus WT = experiment: as above
Procedure, shortened: as §2

[3] = tested on: S. enterica typhimurium WT; experiment: as above
Procedure, shortened: as §2

[4] = tested on: S. enterica typhimurium tolC KO; experiment: as above
Procedure, shortened: as §2

Measured: growth AUC normalised to DMSO control
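Throughout, for growth AUC normalised to DMSO control (median): active when median AUC fell below 0.1.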

Cc1ccc(C)c(OCCCC(C)(C)C(=O)O)c1 [Gemfibrozil]
inactive: [1] 0.997 | Shigella flexneri 0.972 | Vibrio cholerae 0.983 | [2] 1 | P. vulgatus RND KO 0.969 | P. vulgatus WT 0.972 | [3] 1 | [4] 0.977

C[C@H](CCC(=O)O)[C@H]1CC[C@H]2[C@@H]3[C@H](O)C[C@@H]4C[C@H](O)CC[C@]4(C)[C@H]3CC[C@]12C [Chenodiol]
inactive: [1] 0.991 | Shigella flexneri 0.96 | Vibrio cholerae 0.988 | [2] 1.01 | P. vulgatus RND KO 0.922 | P. vulgatus WT 0.94 | [3] 0.998 | [4] 1.01

CCCSc1ccc2[nH]c(NC(=O)OC)nc2c1 [Albendazole]
inactive: [1] 1 | Shigella flexneri 1.03 | Vibrio cholerae 0.99 | [2] 0.993 | P. vulgatus RND KO 1.03 | P. vulgatus WT 1.07 | [3] 0.999 | [4] 1

CCN(CCO)CCCC(C)Nc1ccnc2cc(Cl)ccc12 (stereo not given) [Hydroxychloroquine sulfate]
inactive: [1] 1 | Shigella flexneri 0.988 | Vibrio cholerae 1.01 | [2] 1.01 | P. vulgatus RND KO 1.02 | P. vulgatus WT 1.01 | [3] 1 | [4] 0.995

CCCN(CCC)CCc1cccc2c1CC(=O)N2 [Ropinirole hydrochloride]
inactive: [1] 0.997 | Shigella flexneri 1.02 | Vibrio cholerae 0.976 | [2] 0.985 | P. vulgatus RND KO 1.03 | P. vulgatus WT 1.04 | [3] 1 | [4] 0.988

Nc1ccc(S(=O)(=O)Nc2ccnn2-c2ccccc2)cc1 [Sulfaphenazole]
active: Vibrio cholerae 0.856
inactive: [1] 1 | Shigella flexneri 1.01 | [2] 1.01 | P. vulgatus RND KO 0.989 | P. vulgatus WT 0.961 | [3] 0.998 | [4] 0.981

O=C(NC(Cc1cc(=O)[nH]c2ccccc12)C(=O)O)c1ccc(Cl)cc1 (stereo not given) [Rebamipide]
inactive: [1] 1 | Shigella flexneri 1.03 | Vibrio cholerae 1.03 | [2] 0.997 | P. vulgatus RND KO 1.06 | P. vulgatus WT 1.09 | [3] 0.99 | [4] 0.998

COc1ccccc1OCC(O)CN1CCN(CC(=O)Nc2c(C)cccc2C)CC1 (stereo not given) [Ranolazine]
inactive: [1] 1 | Shigella flexneri 1 | Vibrio cholerae 1.01 | [2] 1.01 | P. vulgatus RND KO 0.994 | P. vulgatus WT 1 | [3] 0.998 | [4] 0.998

Cc1cc(C(C)(C)C)cc(C)c1CC1=NCCN1 [Xylometazoline hydrochloride]
inactive: [1] 1.03 | Shigella flexneri 0.999 | Vibrio cholerae 0.999 | [2] 0.989 | P. vulgatus RND KO 1.02 | P. vulgatus WT 1.02 | [3] 0.995 | [4] 0.989

CC(=O)N1CCN(c2ccc(OCC3COC(Cn4ccnc4)(c4ccc(Cl)cc4Cl)O3)cc2)CC1 (stereo not given) [Ketoconazole]
inactive: [1] 1.01 | Shigella flexneri 0.998 | Vibrio cholerae 0.988 | [2] 0.984 | P. vulgatus RND KO 0.955 | P. vulgatus WT 0.972 | [3] 0.998 | [4] 0.884

Cc1c(N(C)C)c(=O)n(-c2ccccc2)n1C [Amidopyrine]
inactive: [1] 1.01 | Shigella flexneri 1.03 | Vibrio cholerae 1.05 | [2] 1.01 | P. vulgatus RND KO 1 | P. vulgatus WT 1.02 | [3] 1.01 | [4] 0.999

CN(C)CCC(c1ccc(Br)cc1)c1ccccn1 (stereo not given) [Brompheniramine maleate]
inactive: [1] 0.99 | Shigella flexneri 1 | Vibrio cholerae 1.02 | [2] 1 | P. vulgatus RND KO 0.994 | P. vulgatus WT 0.995 | [3] 0.977 | [4] 0.856

N=C(N)NS(=O)(=O)c1ccc(N)cc1 [Sulfaguanidine]
inactive: [1] 1.01 | Shigella flexneri 0.98 | Vibrio cholerae 1.04 | [2] 1.04 | P. vulgatus RND KO 1.06 | P. vulgatus WT 1.05 | [3] 0.999 | [4] 1

CCOC(=O)C1=C(COCCN)NC(C)=C(C(=O)OC)C1c1ccccc1Cl (stereo not given) [Amlodipine]
inactive: [1] 0.997 | Shigella flexneri 0.99 | Vibrio cholerae 0.985 | [2] 1.01 | P. vulgatus RND KO 1.02 | P. vulgatus WT 1.02 | [3] 1.02 | [4] 1.01

CC1(C)S[C@@H]2[C@H](NC(=O)[C@H](C(=O)O)c3ccsc3)C(=O)N2[C@H]1C(=O)O [Ticarcillin sodium]
active: [1] 0.00595 | Shigella flexneri 0.178 | Vibrio cholerae 0.116 | [2] 0.0593 | P. vulgatus RND KO 0.00834 | P. vulgatus WT 0.0131 | [3] 0.00844 | [4] 0.0028

CN1CC2c3ccccc3Oc3ccc(Cl)cc3C2C1 (stereo not given) [Asenapine maleate]
inactive: [1] 0.954 | Shigella flexneri 0.974 | [2] 0.976 | P. vulgatus RND KO 0.939 | P. vulgatus WT 0.948 | [3] 0.973 | [4] 0.935
active: Vibrio cholerae 0.837

OC(c1cc(C(F)(F)F)nc2c(C(F)(F)F)cccc12)C1CCCCN1 (stereo not given) [Mefloquine hydrochloride]
inactive: [1] 0.997 | Shigella flexneri 0.975 | Vibrio cholerae 1 | [2] 0.99 | P. vulgatus RND KO 0.719 | P. vulgatus WT 0.777 | [3] 0.998 | [4] 0.948

COc1ccc2[nH]c([S+]([O-])Cc3ncc(C)c(OC)c3C)nc2n1 (stereo not given) [Tenatoprazole]
inactive: [1] 0.988 | Shigella flexneri 1 | Vibrio cholerae 0.894 | [2] 0.998 | P. vulgatus RND KO 1.03 | P. vulgatus WT 1.06 | [3] 1 | [4] 0.963

Oc1c(I)cc(Cl)c2cccnc12 [Clioquinol]
active: P. vulgatus WT 0.0312
inactive: [1] 1.03 | Shigella flexneri 0.996 | Vibrio cholerae 1.07 | [2] 1.01 | P. vulgatus RND KO 0.134 | [3] 1.01 | [4] 0.55

CCC(=O)[C@@]1(C)[C@H](C)C[C@H]2[C@@H]3CCC4=CC(=O)C=C[C@]4(C)[C@H]3[C@@H](O)C[C@@]21C [Rimexolone]
inactive: [1] 1.01 | Shigella flexneri 1.01 | Vibrio cholerae 1.01 | [2] 0.997 | P. vulgatus RND KO 1.03 | P. vulgatus WT 1.07 | [3] 1 | [4] 0.999

Cc1c(-c2ccccc2)oc2c(C(=O)OCCN3CCCCC3)cccc2c1=O [Flavoxate hydrochloride]
inactive: [1] 1 | Shigella flexneri 1.02 | Vibrio cholerae 1.01 | [2] 0.984 | P. vulgatus RND KO 1.06 | P. vulgatus WT 1.1 | [3] 1.02 | [4] 0.952

CCN(CC)CC#CCOC(=O)C(O)(c1ccccc1)C1CCCCC1 (stereo not given) [Oxybutynin chloride]
inactive: [1] 0.977 | Shigella flexneri 0.944 | Vibrio cholerae 0.935 | [2] 0.981 | P. vulgatus RND KO 0.976 | P. vulgatus WT 0.986 | [3] 0.999 | [4] 0.946

CC12CC3CC(C)(C1)CC(N)(C3)C2 [Memantine hydrochloride]
inactive: [1] 0.997 | Shigella flexneri 0.99 | Vibrio cholerae 1.01 | [2] 0.985 | P. vulgatus RND KO 1.01 | P. vulgatus WT 1.02 | [3] 1.01 | [4] 1

Cc1ccc(C(=O)c2ccc(CC(=O)O)n2C)cc1 [Tolmetin sodium salt dihydrate]
inactive: [1] 0.984 | Shigella flexneri 1.04 | Vibrio cholerae 1.05 | [2] 1.01 | P. vulgatus RND KO 0.983 | P. vulgatus WT 0.985 | [3] 0.999 | [4] 1

CCc1cc(C(N)=S)ccn1 [Ethionamide]
inactive: [1] 0.991 | Shigella flexneri 0.963 | Vibrio cholerae 0.998 | [2] 0.975 | P. vulgatus RND KO 1 | P. vulgatus WT 0.986 | [3] 0.996 | [4] 0.994

C#C[C@]1(OC(C)=O)CC[C@H]2[C@@H]3CCC4=C[C@@H](OC(C)=O)CC[C@@H]4[C@H]3CC[C@@]21C [Ethynodiol diacetate]
inactive: [1] 0.971 | Shigella flexneri 0.988 | Vibrio cholerae 0.963 | [2] 0.986 | P. vulgatus RND KO 0.922 | P. vulgatus WT 0.954 | [3] 0.997 | [4] 0.941

C1CCC(C(CC2CCCCN2)C2CCCCC2)CC1 (stereo not given) [Perhexiline maleate]
inactive: [1] 0.983 | Shigella flexneri 0.977 | Vibrio cholerae 0.931 | [2] 1.01 | P. vulgatus RND KO 0.915 | P. vulgatus WT 0.954 | [3] 0.994 | [4] 0.945

COc1ccccc1N1CCN(CC(O)COc2cccc3ccccc23)CC1 (stereo not given) [Naftopidil dihydrochloride]
inactive: [1] 1.01 | Shigella flexneri 1 | Vibrio cholerae 0.894 | [2] 0.991 | P. vulgatus RND KO 0.933 | P. vulgatus WT 0.971 | [3] 1.01 | [4] 0.914

CCc1ccc(CCOc2ccc(CC3SC(=O)NC3=O)cc2)nc1 (stereo not given) [Pioglitazone]
inactive: [1] 0.967 | Shigella flexneri 0.958 | Vibrio cholerae 0.911 | [2] 0.922 | P. vulgatus RND KO 0.994 | P. vulgatus WT 0.992 | [3] 0.996 | [4] 0.993

CCN1CCC[C@H]1CNC(=O)c1c(OC)ccc(Br)c1OC [Remoxipride hydrochloride]
inactive: [1] 1.01 | Shigella flexneri 1.04 | Vibrio cholerae 1.03 | [2] 1.01 | P. vulgatus RND KO 1.03 | P. vulgatus WT 1.06 | [3] 1.01 | [4] 1.01
